Results taken from ChEMBL document CHEMBL3988442, “University of Dundee, Small-Polar-MMV Screening Library” (2021).
The whole screen tested about 38,000 compounds, of which about 1,200 (3.2%) showed an effect of 50% or more. The median lay at about -58%. For the sample, strong results were picked, then their nearest neighbours and some compounds at random.

Each compound was assayed on Plasmodium falciparum (assay: Calibr Malaria Delayed Death Assay SOP). Conditions: concentration 4.99e-06 (unit not given; other assays of the set use mol/L).
Type: functional, organism-based
Set-up: scale not given: in the data most compounds retested in dose-response had high values

Structure (SMILES) | Percent Effect [%]
O=C(CCn1ccc2cc(Br)ccc21)NC[C@@H]1CCCN2CCCC[C@H]12 | 65.78
COc1ccccc1C(C)(C)NCc1ccco1 | 64.69
CC(=O)N1CCC(C(=O)NCc2ncc(-c3ccccc3)o2)CC1 | -123.2
COc1ccc2[nH]cc(-c3ccnc(NC4CCCC4)n3)c2c1 | 56.79
Cc1cc(NC(=O)N(C)CCN2CCN(c3ccccc3)CC2)on1 | -52.94
Cn1cnnc1CNC(=O)C1CCCN(Cc2cccc(F)c2)C1 (stereo not given) | -147.7
OCCNc1nc(Nc2ccccc2)c2nccnc2n1 | -38.96
CSCc1noc(CN2CCCCC2CCc2ccc(O)cc2)n1 (stereo not given) | -58.4
CN1CCC2(CC1)CN(Cc1ccc(C3CCCCO3)o1)CCCN2C (stereo not given) | 80.31
COCc1cc(O)nc(C2CCCN(Cc3cccc(OC)c3)C2)n1 (stereo not given) | -102.5
COc1ccc(-c2csc3c2c(N)nc(=O)n3CCN(C)C)cc1 | -27.97
c1cc2occc2c(N2CCCC(c3nncn3C3CC3)C2)n1 (stereo not given) | -31.64
CCn1nc2c(cc1=O)CN(CCOc1ccccc1C#N)CC2 | -106.3
CC(=O)Nc1cccc2c1ccn2CC(=O)Nc1n[nH]c(CC(C)C)n1 | -107.2
Cc1ccc(CN2Cc3nccn3CC(Cn3cccn3)C2)s1.O=C(O)C(F)(F)F (stereo not given) | -33.05
N#CC1COCCN1C(=O)c1ccc2[nH]cnc2c1 (stereo not given) | -106.6
CCC(NCc1ccccc1Cl)c1ccccc1OCC(=O)NC (stereo not given) | 73.2
CC(C)Oc1ccccc1NC(=O)N1CCC(n2cncn2)CC1 | -58.88
O=C(NCCc1c[nH]c2ccccc12)C1(n2cnnn2)CCCCC1 | -28.02
COc1ccc(OC)c(C(C)NS(=O)(=O)c2cn(C)nc2C)c1 (stereo not given) | -72.91
CCc1nc(C(=O)N(CC)CC(=O)Nc2cc(Cl)ccc2C)c[nH]1 | -127.3
CCOc1ccc(CN(CCC#N)CCN2CCOCC2)cc1OC | -106.9

Structure (SMILES) | Percent Effect [%]
Cc1noc(C)c1-c1n[nH]c2c1CN(S(=O)(=O)c1cccs1)CC2 | -28.6
CC(C)Oc1ncccc1CNC(=O)C1CCCN(C(=O)C2CC2)C1 (stereo not given) | -154.7
CN1Cc2cc(F)ccc2N(CC(C)(C)O)CCC1=O | -102.4
CN1CCN(c2ccc(NC(=O)c3cccs3)c(C(F)(F)F)c2)CC1 | 73.25
O=C(O)CN1CCC(c2ccccc2)C1 (stereo not given) | -52.87
CN(C)CCNC(=O)C1Cc2nc(-c3ccccc3)sc2N1CC1CC1.O=C(O)C(F)(F)F (stereo not given) | 89.72
Cc1noc(C(C)C)c1C(=O)NCCCOC(C)C | -142.4
CNS(=O)(=O)c1cccc(C(C)NCc2cccc(C)c2C)c1 (stereo not given) | 68.88
Nc1nnc(SCc2cc(=O)n3c4c(sc3n2)CCCC4)[nH]1 | -122.1
Cc1csc(N2CCN(C(=O)CCn3cccn3)CC2)n1 | -135.1
CCN1CCCN(S(=O)(=O)c2cnc3onc(C)c3c2)CC1 | -44.36
O=C(NCCNC1CCN(c2nccs2)CC1)c1cccs1 | -27.34
CCn1cc(-c2nn3c(C(C)C)nnc3s2)c(C)n1 | -104
Fc1ccc(OCCCN2CCCC(Cn3cncn3)C2)cc1 (stereo not given) | -24.19
O=C(O)C(F)(F)F.O=C(O)C(F)(F)F.c1ccc(COC[C@@H]2CCC[C@]23CN(Cc2nccs2)CCO3)nc1 | -24.57
Cc1nc(C2CCCN(C(=O)c3cc(-c4ccccc4)[nH]n3)C2)no1 (stereo not given) | -103.7
CCN1CCN(S(=O)(=O)c2cc(C)c(Cl)cc2Cl)CC1 | 62.85
O=C(Cc1ccccn1)N1C[C@H]2CCC[C@@]2(COc2ccccn2)C1 | -9.537
Cc1cccc(CN2CCCC3(CCN(CC4CCCO4)CC3)C2)n1.O=C(O)C(F)(F)F.O=C(O)C(F)(F)F (stereo not given) | 42.53
CC[C@H]1CN(C(=O)CCn2c(C)cccc2=O)CC[C@@]1(C)O | -150.9
O=C(O)C(F)(F)F.O=C(O)C(F)(F)F.c1cnc(N2CCCC3(CCN(c4ncccn4)C3)C2)nc1 (stereo not given) | -228.4
CCC(CC)CN1CCC2(CCCN(c3ncccn3)C2)C1 (stereo not given) | 60.59

Structure (SMILES) | Percent Effect [%]
COc1cccc(-c2cc(C(=O)NCCCn3cnnc3)[nH]n2)c1 | -185.9
Cc1nc(CCNC(=O)NCC(c2ccco2)N(C)C)cs1 (stereo not given) | -71.79
CC(O)CN1CCN(Cc2cccc(C#N)c2)CC1 (stereo not given) | 12.6
Cc1ncnc2c1CCN(C(=O)Cc1ccccn1)CC2.O=C(O)C(F)(F)F | -129.8
CO[C@H]1CCN(Cc2cccs2)[C@@H]2CN(Cc3ccncc3)C[C@H]12.O=C(O)C(F)(F)F.O=C(O)C(F)(F)F.O=C(O)C(F)(F)F | 59.98
CN1CC(=O)N(c2ccccc2)CC12CCN(CCO)C2.O=C(O)C(F)(F)F.O=C(O)C(F)(F)F (stereo not given) | -19.33
CN(C)c1nc(NCc2ccccc2Cn2cccn2)ncc1F | -30.26
Cc1ccccc1-n1cc(CNc2ncnc3c2CCNCC3)cn1 | 25.52
COCC(=O)N1CCc2ccccc2C12CCNCC2.Cl | -57.82
CCC(C)N(Cc1ccncc1)Cc1ccc(-n2cccn2)cc1 (stereo not given) | -4.562
COC(=O)c1cc(OC)c(OC)cc1NCc1c(C)noc1C | -119.4
Cc1cc(NCC2CC(=O)Nc3ccccc32)nc(C)n1 (stereo not given) | -157
COc1ccc2c(C)c(C(=O)NCCCc3csc(N)n3)oc2c1 | -56.16
O=C(Cc1c[nH]c2ncccc12)NCC(O)c1ccsc1 (stereo not given) | -112.4
CCCc1nnc([C@H]2CCN(Cc3ncc[nH]3)C2)o1 | -53.09
O=S(=O)(CCN1CCCC1Cn1cccn1)c1ccccc1 (stereo not given) | -24.99
Cn1ccnc1CN1CCC(F)(F)C2(CCN(c3cnccn3)C2)C1.O=C(O)C(F)(F)F (stereo not given) | -1.841
CCN(CC1CCCN(CCc2cccc(OC)c2)C1)C(=O)CSC (stereo not given) | 19.02
Cn1cccc1C(=O)N1C[C@H]2CC[C@@H]1CN(Cc1cscn1)C2 | -15.16
CN(C[C@@H]1CCC[C@@H]2CN(Cc3cccnc3)C[C@@H]21)C1CC1.O=C(O)C(F)(F)F.O=C(O)C(F)(F)F | 55.19
CC(NC(=O)Cn1ccc2sccc2c1=O)c1ccccc1 (stereo not given) | -76.67
